B1: unnamed (peptide)
chain: AHFQPQRTAPKPPIS
B2: unnamed (peptide)
chain: PSTMDFPKLPSFQNS
B3: unnamed (peptide)
chain: VATSTSPKLPPRGKQ

target: AgAbp1; assay: SPOT peptide array binding signal intensity (averaged, normalized) (arbitrary units (background-subtracted, floor 0; scale differs between SH3 domains)); higher = stronger binding of the SH3 domain to the peptide
Outline: (§1)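 GST-fused SH3 domains, from four yeast species, were produced in E. coli BL21(DE3) and captured on glutathione Sepharose. Membranes of cellulose carrying synthetic 15-mer peptides, in which cysteines had been replaced by serines, were exposed to each domain at 10 μg/ml overnight at 4°C in TBS-based blocking buffer. After anti-GST antibody, an HRP anti-mouse secondary and luminol, spots were imaged and quantified using Genespotter. Binding signal is normalized and background-subtracted spot intensity, averaged over replicates, in arbitrary units that differ between domains.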

Binder | SPOT peptide array binding signal intensity
B1 | 2.5
B3 | 3

target: AgBbc1; assay: as above
Outline: as §1

Binder | SPOT peptide array binding signal intensity
B1 | 89.8
B3 | 548

target: AgBem1-D1; assay: as above
Outline: as §1

Binder | SPOT peptide array binding signal intensity
B1 | 58.8
B3 | 8.5

target: AgBzz1-D1; assay: as above
Outline: as §1

Binder | SPOT peptide array binding signal intensity
B1 | 16
B3 | 84

target: AgBzz1-D2; assay: as above
Outline: as §1

Binder | SPOT peptide array binding signal intensity
B1 | 54.5
B3 | 100

target: AgCyk3; assay: as above
Outline: as §1

Binder | SPOT peptide array binding signal intensity
B1 | ≤ 0
B3 | ≤ 0

target: AgFus1; assay: as above
Outline: as §1

Binder | SPOT peptide array binding signal intensity
B1 | ≤ 0
B3 | 5

target: AgHof1; assay: as above
Outline: as §1

Binder | SPOT peptide array binding signal intensity
B1 | 3
B3 | 9.5

target: AgHse1; assay: as above
Outline: as §1

Binder | SPOT peptide array binding signal intensity
B1 | 18
B3 | 24

target: AgLsb1; assay: as above
Outline: as §1

Binder | SPOT peptide array binding signal intensity
B1 | 16.8
B3 | 290

target: AgLsb4; assay: as above
Outline: as §1

Binder | SPOT peptide array binding signal intensity
B1 | 0.5
B3 | 4510

target: AgMyo5; assay: as above
Outline: as §1

Binder | SPOT peptide array binding signal intensity
B1 | 954
B3 | ≤ 0

target: AgNbp2; assay: as above
Outline: as §1

Binder | SPOT peptide array binding signal intensity
B1 | 3970
B3 | 4

target: AgRvs167; assay: as above
Outline: as §1

Binder | SPOT peptide array binding signal intensity
B1 | 0.583
B3 | 745

target: AgSho1; assay: as above
Outline: as §1

Binder | SPOT peptide array binding signal intensity
B1 | ≤ 0
B3 | 18

target: AgSla1-D1-D2; assay: as above
Outline: as §1

Binder | SPOT peptide array binding signal intensity
B1 | ≤ 0
B3 | 3.5

target: AgSla1-D3; assay: as above
Outline: as §1

Binder | SPOT peptide array binding signal intensity
B1 | 1
B3 | 1.5

target: CaAbp1-D1; assay: as above
Outline: as §1

Binder | SPOT peptide array binding signal intensity
B1 | 65.5
B3 | 87

target: CaAbp1-D2; assay: as above
Outline: as §1

Binder | SPOT peptide array binding signal intensity
B1 | 33.8
B3 | 79.5

target: CaBbc1; assay: as above
Outline: as §1

Binder | SPOT peptide array binding signal intensity
B1 | 743
B3 | 521

target: CaBem1-D1; assay: as above
Outline: as §1

Binder | SPOT peptide array binding signal intensity
B1 | 958
B3 | 19.5

target: CaBzz1-D1; assay: as above
Outline: as §1

Binder | SPOT peptide array binding signal intensity
B1 | 779
B3 | 93

target: CaBzz1-D2; assay: as above
Outline: as §1

Binder | SPOT peptide array binding signal intensity
B1 | 136
B3 | 96.5

target: CaCyk3; assay: as above
Outline: as §1

Binder | SPOT peptide array binding signal intensity
B1 | ≤ 0
B3 | ≤ 0

target: CaFus1; assay: as above
Outline: as §1

Binder | SPOT peptide array binding signal intensity
B1 | ≤ 0
B3 | 80

target: CaHof1; assay: as above
Outline: as §1

Binder | SPOT peptide array binding signal intensity
B1 | ≤ 0
B3 | 0.5

target: CaHse1; assay: as above
Outline: as §1

Binder | SPOT peptide array binding signal intensity
B1 | 2.5
B3 | 37

target: CaLsb1; assay: as above
Outline: as §1

Binder | SPOT peptide array binding signal intensity
B1 | ≤ 0
B3 | 1

target: CaLsb4; assay: as above
Outline: as §1

Binder | SPOT peptide array binding signal intensity
B1 | 23
B3 | 3500

target: CaMyo5; assay: as above
Outline: as §1

Binder | SPOT peptide array binding signal intensity
B1 | 33.6
B3 | 4.75

target: SpBzz1-D2; assay: as above
Outline: as §1

Binder | SPOT peptide array binding signal intensity
B2 | 10.5
B3 | ≤ 0

target: SpCyk3; assay: as above
Outline: as §1

Binder | SPOT peptide array binding signal intensity
B2 | 1
B3 | ≤ 0

target: SpHof1; assay: as above
Outline: as §1

Binder | SPOT peptide array binding signal intensity
B2 | 30.2
B3 | 1.25

target: SpHof1-2; assay: as above
Outline: as §1

Binder | SPOT peptide array binding signal intensity
B2 | 72.2
B3 | 0.5

target: SpHof1-3; assay: as above
Outline: as §1

Binder | SPOT peptide array binding signal intensity
B2 | 18
B3 | 61.2

target: SpHse1; assay: as above
Outline: as §1

Binder | SPOT peptide array binding signal intensity
B2 | 289
B3 | 0.5

target: SpLsb1; assay: as above
Outline: as §1

Binder | SPOT peptide array binding signal intensity
B2 | ≤ 0
B3 | 623

target: SpLsb4; assay: as above
Outline: as §1

Binder | SPOT peptide array binding signal intensity
B2 | 658
B3 | 6830

target: SpMyo1; assay: as above
Outline: as §1

Binder | SPOT peptide array binding signal intensity
B2 | 91.5
B3 | ≤ 0

target: SpNbp2; assay: as above
Outline: as §1

Binder | SPOT peptide array binding signal intensity
B2 | 130
B3 | ≤ 0

target: SpPex13; assay: as above
Outline: as §1

Binder | SPOT peptide array binding signal intensity
B2 | 38
B3 | 2

target: SpRvs167; assay: as above
Outline: as §1

Binder | SPOT peptide array binding signal intensity
B2 | 59
B3 | 3730

target: SpSla1-D1-D2; assay: as above
Outline: as §1

Binder | SPOT peptide array binding signal intensity
B2 | 4
B3 | 2

target: SpSla1-D3; assay: as above
Outline: as §1

Binder | SPOT peptide array binding signal intensity
B2 | 133
B3 | ≤ 0

target: CaNbp2; assay: as above
Outline: as §1

Binder | SPOT peptide array binding signal intensity
B3 | 2

target: CaRvs167; assay: as above
Outline: as §1

Binder | SPOT peptide array binding signal intensity
B3 | 1970

target: CaRvs167-3; assay: as above
Outline: as §1

Binder | SPOT peptide array binding signal intensity
B3 | ≤ 0

target: CaSho1; assay: as above
Outline: as §1

Binder | SPOT peptide array binding signal intensity
B3 | 13

target: CaSla1-D1-D2; assay: as above
Outline: as §1

Binder | SPOT peptide array binding signal intensity
B3 | 32

target: CaSla1-D3; assay: as above
Outline: as §1

Binder | SPOT peptide array binding signal intensity
B3 | ≤ 0

target: ScAbp1; assay: as above
Outline: as §1

Binder | SPOT peptide array binding signal intensity
B3 | 21.5

target: ScBbc1; assay: as above
Outline: as §1

Binder | SPOT peptide array binding signal intensity
B3 | 18.8

target: ScBem1-D1; assay: as above
Outline: as §1

Binder | SPOT peptide array binding signal intensity
B3 | ≤ 0

target: ScBzz1-D1; assay: as above
Outline: as §1

Binder | SPOT peptide array binding signal intensity
B3 | 61.5

target: ScBzz1-D2; assay: as above
Outline: as §1

Binder | SPOT peptide array binding signal intensity
B3 | 17.5

target: ScCyk3; assay: as above
Outline: as §1

Binder | SPOT peptide array binding signal intensity
B3 | ≤ 0

target: ScFus1; assay: as above
Outline: as §1

Binder | SPOT peptide array binding signal intensity
B3 | 2.5

target: ScHof1; assay: as above
Outline: as §1

Binder | SPOT peptide array binding signal intensity
B3 | 3.25

target: ScHse1; assay: as above
Outline: as §1

Binder | SPOT peptide array binding signal intensity
B3 | 3

target: ScLsb1; assay: as above
Outline: as §1

Binder | SPOT peptide array binding signal intensity
B3 | 268

target: ScLsb2; assay: as above
Outline: as §1

Binder | SPOT peptide array binding signal intensity
B3 | 31

target: ScLsb3; assay: as above
Outline: as §1

Binder | SPOT peptide array binding signal intensity
B3 | 6600

target: ScLsb4; assay: as above
Outline: as §1

Binder | SPOT peptide array binding signal intensity
B3 | 3830

target: ScMyo3; assay: as above
Outline: as §1

Binder | SPOT peptide array binding signal intensity
B3 | ≤ 0

target: ScMyo5; assay: as above
Outline: as §1

Binder | SPOT peptide array binding signal intensity
B3 | 3.25

target: ScNbp2; assay: as above
Outline: as §1

Binder | SPOT peptide array binding signal intensity
B3 | 5

target: ScPex13; assay: as above
Outline: as §1

Binder | SPOT peptide array binding signal intensity
B3 | 882

target: ScRvs167; assay: as above
Outline: as §1

Binder | SPOT peptide array binding signal intensity
B3 | 2350

target: ScSho1; assay: as above
Outline: as §1

Binder | SPOT peptide array binding signal intensity
B3 | 40.5

target: ScSla1-D1-D2; assay: as above
Outline: as §1

Binder | SPOT peptide array binding signal intensity
B3 | 17

target: ScSla1-D3; assay: as above
Outline: as §1

Binder | SPOT peptide array binding signal intensity
B3 | ≤ 0

target: SpAbp1-D1; assay: as above
Outline: as §1

Binder | SPOT peptide array binding signal intensity
B3 | 97

target: SpBbc1; assay: as above
Outline: as §1

Binder | SPOT peptide array binding signal intensity
B3 | 0.25

target: SpBzz1-D1; assay: as above
Outline: as §1

Binder | SPOT peptide array binding signal intensity
B3 | 286

Source: the supplement of paper PMC4466140
